# From PubChem BioAssay
# Sampled rows, rich in hits. Any-hit rate of the full collection: about 1.4%.
# 3CLpro inhibitor: SARS-CoV 3CLpro protease inhibition | hit rate 0.14% among 290,000 | recombinant SARS-CoV 3CLpro, quenched FRET peptide cleavage | P0C6X7 | AID 1706 | inhibition, % at 6 µM; in the data active = inhibition above about 12%
# PrPC TRFRET: inhibitors of human cell surface prion protein PrPC. P04156. TR-FRET read-out. inhibition, % at 13.8 µM. hit rate 0.43% among 370,000. AID 720596; in the data active = inhibition above about 24%; note: 0% = median of the test wells and 100% = reference compound wells
# RecA intein inh: Mtb RecA intein splicing inhibition. cell-free RecA intein splicing, fluorescence. inhibition, % (test concentration not listed). hit rate 0.75% among 290,000. AID 2221; in the data active = inhibition above about 30%;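 note: 0% = vehicle wells and 100% = reference inhibitor control wells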
# Target sequence (P9WHJ3 whole entry, looked up): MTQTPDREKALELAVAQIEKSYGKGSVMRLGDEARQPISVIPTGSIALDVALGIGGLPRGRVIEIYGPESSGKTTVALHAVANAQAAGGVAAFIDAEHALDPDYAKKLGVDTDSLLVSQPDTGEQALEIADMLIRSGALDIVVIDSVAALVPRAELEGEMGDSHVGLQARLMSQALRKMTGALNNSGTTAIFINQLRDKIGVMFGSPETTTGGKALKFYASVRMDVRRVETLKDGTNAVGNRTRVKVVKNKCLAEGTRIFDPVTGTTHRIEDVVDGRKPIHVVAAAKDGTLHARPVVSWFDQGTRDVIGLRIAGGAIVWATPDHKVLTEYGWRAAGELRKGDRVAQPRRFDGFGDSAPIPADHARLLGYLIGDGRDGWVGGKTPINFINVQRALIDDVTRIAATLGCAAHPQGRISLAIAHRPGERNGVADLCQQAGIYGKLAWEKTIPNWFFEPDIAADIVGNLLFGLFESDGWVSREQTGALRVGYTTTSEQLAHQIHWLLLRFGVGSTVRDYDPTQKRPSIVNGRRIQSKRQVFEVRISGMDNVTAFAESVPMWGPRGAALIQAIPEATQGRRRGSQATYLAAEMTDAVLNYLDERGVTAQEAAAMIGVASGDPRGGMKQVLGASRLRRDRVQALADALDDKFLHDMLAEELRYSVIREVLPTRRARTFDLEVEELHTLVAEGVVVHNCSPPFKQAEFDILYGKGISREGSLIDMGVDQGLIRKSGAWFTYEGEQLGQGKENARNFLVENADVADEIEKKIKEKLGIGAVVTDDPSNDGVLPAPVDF
# BJeLR lethal: kills HRASV12-expressing BJeLR cells | inhibition, % (test concentration not listed) | BJeLR (HRASV12) viability, CellTiter-Glo ATP luminescence, 48 h | hit rate 0.17% among 300,000; in the data active = inhibition above about 50%
# Mtb hypoxia inh: Mtb hypoxia fluorescent reporter inhibition; M. tuberculosis hypoxia-regulated fluorescent reporter, fluorescence; fluorescence inhibition, % (test concentration not listed); hit rate 0.1% among 300,000; AID 1159583; in the data active = fluorescence inhibition mostly above about 23%, no sharp cut-off; inactive = mostly below about 17%
# PrP 5UTR inh: inhibition of PrP 5' UTR reporter expression | AID 488862 | cell-based PrP 5' UTR mRNA reporter, plate reader | inhibition, % (test concentration not listed) | hit rate 0.35% among 340,000; in the data active = inhibition above about 52%; note: 0 = median of the neutral control wells
# GFP chromo cs: counter-screen: blocks GFP chromophore formation; shares compounds with RecA intein inh; AID 434968; hit rate 83% among 2,100; cell-free GFP chromophore formation, fluorescence; EC50, µM; call rule not given here
# Numbers without * were called inactive; x = not tested or not shown.
SMILES,3CLpro inhibitor,PrPC TRFRET,RecA intein inh,BJeLR lethal,Mtb hypoxia inh,PrP 5UTR inh,GFP chromo cs
COC(=O)C1=C(c2cccc3c2S(=O)(=O)c2ccccc2-3)CC2CCC1N2C(=O)N1CCc2cc(OC)c(OC)cc2C1 (stereo not given),x,x,x,x,-3.7,x,x
O=C(O)CN1C(=O)/C(=C/c2ccc(N3CCCCC3)o2)SC1=S,-0.4,3.5,-4.3,22.8,x,-10.9,x
COc1ccc(Br)cc1C=NNC(=O)c1ccco1,x,x,x,x,6.4,x,x
CC(C)N(c1ccccc1)c1ccc(NC(=O)[C@@H]2O[C@H](CO)[C@H](O)[C@H](O)[C@H]2O)cc1,x,8.8,x,x,x,x,x
CCN1C(=O)C2C(c3ccc(-c4ccc(OC)cc4)cc3)N[C@@](CC(C)C)(C(=O)OC)C2C1=O (stereo not given in full),x,x,x,x,14.2,x,x
CC1CN(C(C)CO)C(=O)Cc2cc(NC(=O)Nc3ccc(C(F)(F)F)cc3)ccc2OC1CN(C)S(=O)(=O)c1ccc(Cl)cc1 (stereo not given),x,x,x,x,13.7,x,x
Nc1ccccc1O,x,x,x,x,99.7,-15.9,x
CCOC(=O)C1=C(C)OC(=Cc2ccc(OC)cc2)C1=O,x,-0.1,x,x,x,x,x
N#C/C(=C(\O)Cc1ccccc1)c1nc2ccccc2[nH]1,3.1,5.4,0.1,-2.1,x,-12.4,x
CC1=C(C(=O)OC(C)C)C2(O)C(=O)c3ccccc3C2(O)N1 (stereo not given),-7.5,0.2,32.4*,1.2,x,0.0,27.2*
CC=CC(=O)Nc1cccc(C2=NOC3(C2)CC(C(N)=O)N(C(=O)C=CC)C3)c1 (stereo not given),x,x,x,x,15.5,x,x
O=C1C(Cc2ccccc2)Nc2ncnc(N3CCc4ccccc4C3)c2N1Cc1ccc(Cl)cc1 (stereo not given),x,x,33.4*,11.3,x,-4.9,>38
Cc1ccc(N=Nc2c(C)[nH][nH]c2=O)c(C)c1,6.3,-13.9,7.2,-0.1,11.4,-33.8,x
COc1ccc(C2CC(=O)C=C(c3cc(Br)ccc3OC)C2)cc1 (stereo not given),x,x,x,x,3.8,x,x
N#CC1(NC(=O)COC(=O)c2ccccc2[N+](=O)[O-])CCCCC1,x,-2.3,-2.7,0.4,11.2,-23.0,x
Cc1ccc(SCc2[nH]nc3c2C2(CCSCC2)C(C#N)=C(N)O3)cc1,-1.8,-0.9,60.1*,-5.2,-3.2,-28.7,16.3*
O=C(NN=CC(c1ccccc1)c1ccccc1)c1ccccc1F,x,x,x,x,13.1,x,x
CC(NC(=O)c1nc[nH]c1C(=O)N1CCN(C(=O)OC(C)(C)C)CC1)C(=O)OC(C)(C)C (stereo not given),x,x,x,x,9.6,x,x
O=C1NC(=O)N(c2ccc3c(c2)OCO3)C(=O)/C1=C/c1ccc(N2CCCCC2)o1,5.3,-27.9,-1.1,4.3,19.7,-11.7,x
O=C(NC1CCCC1)C(c1ccc(F)cc1)N(Cc1ccccc1Cl)C(=O)CCl (stereo not given),6.6,6.0,49.6*,10.2,-2.9,-6.0,>38
CN(N=Cc1ccc(Br)o1)C1=NS(=O)(=O)c2ccccc21,x,x,x,x,3.1,x,x
CC=C(C)C(=O)Nc1cccc(C2=NOC3(C2)CC(C(N)=O)N(C(=O)C2(C)CC2)C3)c1 (stereo not given),x,x,x,x,2.2,x,x
CC(C)(C)c1csc(Sc2ccc([N+](=O)[O-])cn2)n1,-1.8,5.8,31.9*,-6.0,5.4,-13.7,9.2*
N#C[C@H]1[C@H](c2ccccc2)[C@](C#N)(C(=O)c2ccccc2)[C@@H]2C=Cc3ccccc3N21,7.6,x,53.1*,-4.5,x,x,23.1*
CCN1C(=O)C2C(c3ccc(C)cc3)N3C(=O)N(c4ccc(OC)cc4)C(=O)[C@@]3(Cc3ccc(Cl)cc3)C2C1=O (stereo not given in full),x,x,x,x,-0.2,x,x
SMILES,3CLpro inhibitor,PrPC TRFRET,RecA intein inh,BJeLR lethal,Mtb hypoxia inh,PrP 5UTR inh,GFP chromo cs
CC1CCC2C(=O)N(c3ccccc3OC(=O)c3ccccc3)C(=O)C2C1 (stereo not given),5.0,-7.1,-0.2,12.5,7.4,-12.4,x
CC(=NNC(=O)C(=O)NN=C(C)c1ccccc1)c1ccccc1,x,x,x,x,1.6,x,x
CSc1ccc(C(c2c(C)[nH][nH]c2=O)c2c(C)[nH][nH]c2=O)cc1,3.6,-5.5,98.3*,-5.4,x,-23.7,0.569*
CCc1ccc(S(=O)(=O)/N=C2\C=CC(=O)c3ccccc32)cc1,0.3,x,93.4*,x,x,x,1.66*
Cc1[nH][nH]c(=O)c1C(c1ccc(Br)cc1)c1c(C)[nH][nH]c1=O,-2.5,-5.9,97.5*,-11.3,2.3,-19.1,0.807*
C=CCOC(=O)C1=C(C)NC(=O)NC1c1ccc(OC(=O)c2ccco2)c(OC)c1 (stereo not given),-2.3,6.8,31.2*,13.8,12.9,-4.5,>38
CCOC(=O)c1cnc(N)nc1C(F)(F)F,2.5,0.4,60.8*,0.5,-3.0,-20.9,>38
COc1cc(C(c2c(C)[nH][nH]c2=O)c2c(C)[nH][nH]c2=O)cc(OC)c1OC,2.6,-1.9,95.7*,-1.3,6.3,-20.1,0.508*
CCOC(=O)c1c(C)[nH]c(C(=O)NN=Cc2ccccc2O)c1C,x,x,x,x,2.9,x,x
CCOc1ccccc1NC(=O)c1nc(S(=O)(=O)Cc2ccccc2)ncc1Cl,-1.6,-4.2,4.2,23.9,13.4,-15.2,x
O=C(NN=C/C=C\c1cccc([N+](=O)[O-])c1)c1cccnc1,x,x,x,x,8.0,x,x
CC(=O)Nc1cccc(NC(=O)CSc2ncc(C(=O)Nc3ccccc3)c(=O)n2C)c1,x,-0.8,47.2*,17.7,15.2,-13.3,39.7*
CCCCCCn1c(N2CCC(C(N)=O)CC2)nc2c1c(=O)n(C)c(=O)n2C,-0.8,4.0,47.0*,-11.4,x,-11.0,>38
Cc1[nH]n(-c2ccccc2)c(=O)c1C(c1ccc(C(=O)O)cc1)c1c(C)[nH]n(-c2ccccc2)c1=O,0.0,-8.2,95.9*,4.0,0.9,-18.9,1.17*
CC1CCCC(C)N1N=Cc1ccccc1F (stereo not given),x,x,x,x,-1.7,x,x
Cc1ccc(NC(=O)Nn2cnnc2)cc1,-4.3,4.9,-0.8,-0.9,5.9,-15.2,x
COCCN(C(=O)CCC(=O)Nc1cc(C)on1)C(C(=O)NC1CCCC1)c1ccccc1C (stereo not given),6.0,-4.4,0.7,-1.4,12.4,-7.6,x
CCCc1[nH][nH]c(=O)c1C(c1ccccc1)C(C#N)C#N (stereo not given),-2.6,-3.5,62.4*,-19.7,6.2,-20.7,19.8*
O=C(NNC(=O)c1ccc2ccccc2c1O)c1ccccc1Cl,0.7,5.8,34.6*,9.0,x,-54.7,>38
CCCOC(=O)C1NC(=O)N2C1SC(C)(C)C2C(=O)OCCC (stereo not given),x,x,x,x,19.0,x,x
CC(C)(C)OC(=O)N/N=C\c1ccc(OC(=O)c2ccco2)cc1,3.5,-10.5,43.3*,8.2,x,-57.4,>38
O=C(C[n+]1cccc(C=NO)c1)N1CCCc2ccccc21,x,x,x,x,-2.9,x,x
COc1ccc(OCc2cc(C(=O)N3CCCC(O)C3)no2)c2ccccc12 (stereo not given),5.2,0.5,24.3,3.8,1.7,-52.5,x
O=C(NNC(=O)c1cccc2ccccc12)c1ccc(Cl)cc1Cl,x,-2.1,x,x,8.4,-45.2,x
COC(=O)COc1ccc(C(c2c(C)[nH][nH]c2=O)c2c(C)[nH][nH]c2=O)cc1,3.0,-10.9,97.6*,-5.7,7.2,-19.3,0.691*
